Measured values: PubChem BioAssay (NCATS)
Records with an inconclusive call do not appear. A number with no mark means an inactive call. Active and inactive are the calls of the source. Calls come from the whole dose curve; as a rule, active = well fitted inhibition curve with a large enough effect; inconclusive = small, poorly fitted or top-dose-only effect; inactive = flat fitted curve, though single readings scatter.

test: P-glycoprotein substrates identified in KB-8-5-11 adenocarcinoma cell line, qHTS therapeutic library screen (AID 1346987); details: KB-8-5-11 (P-gp overexpressing) viability, CellTiter-Glo, 72 h; series mostly up to 44.5 µM; activity change, negative = cytotoxicity: at the top concentration; note: nearly all actives have a fitted effect of over 65% in size
Description: The ATP-binding cassette transporters P-glycoprotein (P-gp) is known to limit brain penetration of many chemotherapy drugs. […] As such, we developed a high-throughput screen (HTS) to identify substrates of P-gp from a series of chemical libraries including the National Center for Advancing Translational Sciences Pharmaceutical Collection NPC, 2,816 compounds), testing a total of 10,804 compounds, most of which have known mechanisms of action. We used the CellTiter-Glo viability assay to test library compounds against the parental KB-3-1 human cervical adenocarcinoma cell line and the colchicine-selected sub-line KB-8-5-11 that over-expresses P-gp. KB-8-5-11 cells were also tested in the presence of a P-gp inhibitor (tariquidar) to assess reversability of transporter-mediated resistance. Of the tested compounds, a total of 90 P-gp substrates were identified including 55 newly identified P-gp substrates. Substrates were confirmed using an orthogonal killing assay against HEK-293 cells transfected with P-gp. As exemplars, we confirmed that […] (cyclin-dependent kinase inhibitor); AT9283, (Janus kinase 2/3 inhibitor); ispinesib (kinesin spindle protein inhibitor); gedatolisib (PKI-587, phosphoinositide 3-kinase/mammalian target of rampamycin inhibitor); GSK-690693 (AKT inhibitor); and KW-2478 (heat shock protein 90 inhibitor) were substrates , and direct ATPase stimulation was assessed. ABCG2 was also found to confer high levels of resistance to AT9283, GSK-690693 and gedatolisib, while ispinesib, AT7519 and KW-2478 were weaker substrates.
The HeLa derivative cell line, KB-3-1, and its colchicine-selected, P-gp-overexpressing subline, KB-8-5-11 were maintained in DMEM with 10% FCS and Pen/Strep with glutamine at 37 degree C in 5% CO2. For KB-8-5-11 cells, colchicine was added to the medium at a concentration of 100 ng/mL. HEK-293 cells transfected with empty vector (pcDNA) or vector containing human ABCB1 (MDR-19) or ABCG2 (R-5) have been described previously (Robey, Lin, Qiu, Chan & Bates, 2011) and were maintained in EMEM supplemented with 10% FCS, Pen/Strep and glutamine with 2 mg/ml G418 to select for the expression of the transporter. Cultures were confirmed to be free of mycoplasma infection using the MycoAlert Mycoplasma Detection Kit (Lonza, Walkersville, MD). For the screen, assay medium was identical to culture medium except for KB-8-5-11 where colchicine was excluded from the medium.
All cell lines were plated into 1536-well plates at 500 cells/well in 5 uL media. Compounds were then pinned in dose-response using a 1536-head pin tool (Kalypsis, San Diego, CA) and plates were incubated at 37 degree C in 5% CO2 for an additional 72 h. CellTiter-Glo reagent (Promega) was dispensed into the wells, incubated for 5 min and luminescence was read on a ViewLux instrument (Perkin-Elmer). Cytotoxic compounds were defined as those that yielded a curve class of -1.1, -1.2, -2.1, -2.2, -2.3, or -2.4, a maximum response of >50% and an AC50 of < 10 uM. Cherry-picked hits from screening analysis were tested with both the KB pair of cell lines, and the pcDNA (empty vector control) and MDR-19 (P-gp overexpressing) pair were tested, in the absence and presence of tariquidar.
% is set by controls: 0 for no effect and ±100 for the full control effect; potency is the fitted concentration of half-maximal effect.

Row | Structure (SMILES) | activity change, negative = cytotoxicity | Potency | outcome
1 | CCCCCCCCCCC(O)C1C=CC2C(=O)N(c3ccccc3)C(=O)C2N1Nc1ccc([N+](=O)[O-])cc1 (stereo not given) | -15.9% |  | 
2 | C=C1[C@@H](C2=CC(=O)OC2)CC[C@@]2(O)[C@@H]1CC1[C@H]2CC[C@@H]2C[C@@H](O[C@H]3O[C@@H](C)[C@@H](O[C@@H]4O[C@H](CO[C@@H]5O[C@H](CO)[C@@H](O)[C@H](O)[C@H]5O)[C@@H](O)[C@H](O)[C@H]4O)[C@H](OC)[C@H]3O)CC[C@]12C (stereo not given in full) |  | 3.48 µM (active) | 
3 | CSc1cc2c(s1)c1cnn(Cc3ccccc3F)c(=O)c1n2C | 2.63% |  | 
4 | Nc1[nH]nc2nc3ccccc3nc12 | -10.1% |  | 
5 | COc1cc(OC)cc(N(CCNC(C)C)c2ccc3ncc(-c4cnn(C)c4)nc3c2)c1 |  | 18.4 µM (active) | 
6 | NS(=O)(=O)c1cccc(N=Cc2c(O)[nH]c3ccccc23)c1 | -18% |  | 
7 | CC(C)C(=O)OC[C@H]1O[C@@H](n2ccc(N)nc2=O)[C@](C)(F)[C@@H]1OC(=O)C(C)C |  |  | inactive
8 | Cc1cn(C2OC(CO)C(O)C2F)c(=O)[nH]c1=O (stereo not given) |  |  | inactive
9 | CN(C)c1ccc(Nc2c3ccc(NC(=O)CCN4CCCC4)cc3nc3cc(NC(=O)CCN4CCCC4)ccc23)cc1 | -2.98% |  | 
10 | CC(C)N(CCCNC(=O)Nc1ccc(C(C)(C)C)cc1)C[C@H]1O[C@@H](n2cc(Br)c3c(N)ncnc32)[C@H](O)[C@@H]1O | -7.85% |  | 
11 | CC[C@H](CO)Nc1nc(Nc2cccc(-c3ccccn3)c2)c2ncn(C(C)C)c2n1 |  | 20.6 µM (active) | 
12 | [2H]C([2H])([2H])C(OC(=O)[C@H](C)N[P@](=O)(OC[C@H]1O[C@@H](n2ccc(=O)[nH]c2=O)[C@](C)(F)[C@@H]1O)Oc1ccccc1)C([2H])([2H])[2H] | 0.541% |  | 
13 | NS(=O)(=O)c1ccc(N=Nc2c(O)[nH]c3ccc(Br)cc23)cc1 |  | 11.6 µM (active) | 
14 | CC(Sc1nc2c(cnn2-c2cccc(Cl)c2)c(=O)[nH]1)C(N)=O (stereo not given) | -7.84% |  | 
15 | CC(C)=CCC/C(C)=C/CC/C(C)=C/CSc1ccccc1C(=O)O | -6.5% |  | 
16 | Cc1ccc(NS(=O)(=O)c2cc3c(cc2NCCO)NC(=O)CC3)cc1C | -1.57% |  | 
17 | CN(C)CCCNc1c2ccccc2nc2c1[nH]c1ccccc12 |  | 2.31 µM (active) | 
18 | C[C@@]1(F)[C@H](O)[C@@H](CO)O[C@H]1n1ccc(N)nc1=O | 1.05% |  | 
19 | CN(C)CCCCCCNC(=O)c1cccc(-c2cc(O)c3ncccc3c2)c1 |  | 8.2 µM (active) | 
20 | CN(C)Cc1cccc(N=C(c2ccccc2)c2c(O)[nH]c3cc(C(N)=O)ccc23)c1 | -0.44% |  | 

Row | Structure (SMILES) | activity change, negative = cytotoxicity | Potency | outcome
21 | CCS(=O)(=O)N(Cc1cccnc1)c1cccc(-c2ccc(C#N)cc2)c1 |  | 23.1 µM (active) | 
22 | Fc1ccccc1CNCc1ccc(-c2ccnc3[nH]ccc23)cc1 |  | 11.6 µM (active) | 
23 | COc1cc2c(cc1OC)/C(=C/c1ccc(O)cc1)C(=O)N2 | -1.7% |  | 
24 | O=C(NOCCO)c1cc(CN2OCCCC2=O)c(F)c(F)c1Nc1ccc(I)cc1F | 2.42% |  | 
25 | COc1cc([C@@H]2c3cc4c(cc3C(O[C@@H]3O[C@@H]5CO[C@@H](C)O[C@H]5[C@H](O)[C@H]3O)C3COC(=O)[C@@H]32)OCO4)cc(OC)c1OP(=O)(O)O (stereo not given in full) |  | 18.4 µM (active) | 
26 | C=C1C(=O)O[C@@H]2C[C@@H](C)[C@]34C[C@]5(C(=O)O[C@H]6CC(C)=C([C@H](C)CCCO)[C@H](OC(=O)C(C)CC)[C@H]65)[C@@H](C(C)=C3C[C@@H]12)[C@H]4OC(C)=O (stereo not given in full) |  | 5.44 µM (active) | 
27 | COC[C@H](C)Oc1cc(O[C@@H](C)Cc2ccccc2)cc(C(=O)Nc2ccc(C(=O)O)cn2)c1 |  |  | inactive
28 | CN1CCCN(C(=O)c2cccc(-c3ccc(/C=C4\C(=O)Nc5ccc(Cl)cc54)o3)c2)CC1 |  | 9.2 µM (active) | 
29 | OC[C@H]1O[C@@H](O[C@@H]2OC=C[C@H]3[C@H](O)[C@@H]4O[C@]4(CO)[C@@H]23)[C@H](O)[C@@H](O)[C@@H]1O | -5.58% |  | 
30 | CC(C)n1cc(-c2ccc(Oc3ccccc3)cc2)c2c(N)ncnc21 |  | 9.2 µM (active) | 
31 | COc1cc(O)c2c(=O)c(O)c(-c3ccc(O)c(O)c3)oc2c1 | -16% |  | 
32 | C[C@]1(C(=O)Nc2ccc(F)nc2)CCCN1c1nc(Nc2cc(C3CC3)[nH]n2)c2cccn2n1 |  | 2.91 µM (active) | 
33 | CCC[C@@H](NC(=O)N1C(=O)C(CC)(CC)[C@@H]1Oc1ccc(C(=O)N2CCN(C)CC2)cc1)c1ccc2c(c1)OCO2 |  | 20.6 µM (active) | 
34 | O=C1NC(=O)/C(=C\c2ccc3nccc(-c4ccncc4)c3c2)S1 |  | 1.46 µM (active) | 
35 | CC1CCC(n2c3cnccc3c3cnc(Nc4ccc5c(n4)CCN(C(=O)CO)C5)nc32)CC1 (stereo not given) |  | 5.8 µM (active) | 
36 | O=C(c1ccc(-c2ccc(Cl)cc2)o1)N(Cc1ccccn1)c1ccc(N2CCNCC2)cc1 | -27.6% |  | 
37 | COc1ccc2cc1Oc1ccc(cc1)CC1c3cc(c(OC)cc3CCN1C)Oc1c(OC)c(OC)c(OC)c3c1C(C2)N(C)CC3 (stereo not given) | 4.14% [at 17.3 µM] |  | 
38 | N#Cc1cccc(C#N)c1-c1nc2c3ccccc3c3cc(Cl)ccc3c2[nH]1 |  | 23.1 µM (active) | 
39 | O=C1NCCSc2c1sc1ccc(O)cc21 |  | 10.3 µM (active) | 
40 | C[C@@H](Nc1cc(F)cc(F)c1)c1cc(C(=O)N(C)C)cc2c(=O)cc(N3CCOCC3)oc12 | 0.0672% |  | 
